# Source: PubChem BioAssay (several laboratories)
# A selection: hits, their analogues and other compounds. The true share with any hit is near 2.9%.
# LMP1 NFkB inh: EBV LMP1-driven NF-kappaB luciferase reporter inhibitors, primary screen, cell-based, luminescence, single point; LMP1-induced NF-kappaB luciferase reporter cells; inhibition, % at 12.5 µM; hit rate 0.69% among 350,000; AID 504558, 2011; in the data active = inhibition above about 41%; inconclusive = no clear call, values can overlap the other calls
# KKLEB tox: cytotoxicity in KKLEB CF airway cells, primary screen, cytotoxicity control for CF NF-kB inhibitor project, cell-based, uHTS, fluorescence assay plates; KKLEB CF airway cells viability, ATPlite luminescence, overnight; active compounds read low; cells stimulated with P. aeruginosa culture filtrate; activity change (cytotoxicity), % at 5 µM; hit rate 0.36% among 360,000; AID 602141, 2011;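 active = corrected activity change at or below -50% at 5 µM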
# MITF TRPM1 inh: inhibitors of MITF-dependent TRPM1 promoter reporter, primary screen, cell-based, SK-MEL-5, single point, luciferase. SK-MEL-5 TRPM1 promoter luciferase, 24 h. inhibition, % at 12.5 µM. hit rate 0.83% among 330,000. AID 488899, 2010;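 active = mean inhibition across replicates of 60% or more, whatever share of single replicates reaches that level; inconclusive = some that reach 60%, reason not given; inactive = mean inhibition across replicates below 60%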
# Shn3 3UTR inh: reduction of Shn3 3'UTR firefly luciferase signal, primary screen, Schnurri-3 inhibitor project, cell-based, Clone20 osteoblasts, set 2. Clone20 osteoblast Shn3 3'UTR firefly luciferase, 24 h. inhibition, % at 12.5 µM. hit rate 0.52% among 360,000. AID 588674, 2011;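 active = mean inhibition of at least 75% with every replicate also reaching 75%; inconclusive = mean inhibition at least 75% but some replicate below; inactive = mean inhibition below 75%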
# Peg3 promoter: Peg3 promoter-driven luciferase inhibitors, primary screen, cell-based, HeLa, luciferase luminescence; HeLa PEG-Prom luciferase reporter, overnight; inhibition, % at 20 µM; hit rate 1.7% among 360,000;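 active = inhibition of at least 50% at 20 µM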
# CF NFkB block: inhibitors of PAF-induced NF-kB signaling, primary screen, cell-based, GFP fluorescence, uHTS | KKLEB NF-kB-GFP reporter, GFP fluorescence overnight | inhibition, % at 5 µM | hit rate 0.86% among 360,000;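 active = at least 50% inhibition at 5 µM, scaled per plate between neutral and stimulator controls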;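 also: PAF is a Pseudomonas aeruginosa culture filtrate used as stimulus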
# Numbers stand for hits; . = inactive; ? = inconclusive; / = no result given.
SMILES,LMP1 NFkB inh,KKLEB tox,MITF TRPM1 inh,Shn3 3UTR inh,Peg3 promoter,CF NFkB block
CSc1cccc(NS(=O)(=O)c2ccc3c(c2)CCN3C(C)=O)c1,.,.,.,89,.,.
O=C(O)c1ccc(/C=C(\c2nc3ccccc3[nH]2)c2nc3ccccc3s2)cc1,.,.,.,.,.,.
CN1CCN(Cc2cc(Cl)c3cccnc3c2OC(=O)c2cccs2)CC1,.,.,.,.,.,.
Cc1onc(-c2ccccc2)c1C(=O)OCC(=O)c1ccc(F)cc1,.,.,/,.,.,.
Cc1cc(-c2n[nH]c(=S)n2/N=C/c2ccccc2[N+](=O)[O-])n[nH]1,.,.,.,.,51,.
CC(C)Cc1ccc(C(C)/C=C2/CCC(CN3CCCCC3)C2=O)cc1 (centres undefined),.,.,.,.,91,.
O=C(Nc1ccc(N2CCN(C(=O)c3cccs3)CC2)cc1)c1ccc([N+](=O)[O-])o1,.,-55.5,97.7,.,107.3,107.1
Clc1ccc(-c2cn3nc4c(nc3n2)CCCC4)cc1,50.1,.,.,.,.,.
CCN1C(=O)[C@H]2[C@@H](c3ccc(C(F)(F)F)cc3)N[C@]3(CCCN(Cc4ccccc4)C3=O)[C@H]2C1=O,.,.,/,.,.,.
O=C(CC1CCC1)NC(c1ccccc1)c1ccccc1,.,.,.,.,.,.
CCN1CCN(c2ccc(NC(=O)c3ccc([N+](=O)[O-])o3)cc2Cl)CC1,.,.,71,.,102,89
O=S(=O)(c1ccccc1)N1CCN(c2cc(-c3ccccc3)nc3ncnn23)CC1,43,.,.,84,.,.
CC(C)C1C(=O)N(Cc2cn(CCC3OCCCO3)nn2)CCS(=O)(=O)N1Cc1ccc(-c2ccc(Cl)c(Cl)c2)cc1 (centres undefined),.,.,/,.,88.2,.
COc1ccccc1S(=O)(=O)N(C)C[C@@H]1OCc2cnnn2CCCC(=O)N([C@H](C)CO)C[C@@H]1C,.,.,/,.,.,.
COc1ccc(-n2c(O)c(C=Nc3ccccc3)c3ccccc3c2=O)cc1,.,-52,.,.,.,.
COc1ccc(C(=O)OCC(=O)c2c[nH]c3ccccc23)cc1OC,67,.,.,.,.,.
O=C(CN1CC(c2ccccc2)CC1=O)N/N=C/c1cc(Br)ccc1O (centres undefined),.,.,.,88,.,.
Cc1nccn1CC(=O)c1ccccc1,.,.,/,.,.,.
CCCCNC(=O)c1nc(C2CCN(S(=O)(=O)c3c(F)cccc3F)CC2)oc1-c1ccccc1,/,.,/,.,.,.
COc1ccc(N/C=C/C(=O)c2ccccc2)cc1,.,-54,.,.,.,.
CCCc1ccc(-c2cc(C(=O)N/N=C/c3ccc([N+](=O)[O-])o3)c3ccccc3n2)cc1,58,-51,.,.,.,.
CC(C)c1ccccc1NC(=O)Nc1nnc([C@@H]2C[C@H](O)[C@@H](CO)O2)s1,/,.,/,.,.,.
Cc1c(NC(=O)c2ccc([N+](=O)[O-])o2)cccc1-c1nc2ncccc2o1,.,.,78,.,83,96
CN(C)CCN(Cc1ccco1)S(=O)(=O)c1csc(C(N)=O)c1,.,.,.,.,.,.
CCC(C)Sc1ccc(-c2nc3cnccn3c2NC2CCCCC2)cc1 (centres undefined),.,.,.,.,91,.
SMILES,LMP1 NFkB inh,KKLEB tox,MITF TRPM1 inh,Shn3 3UTR inh,Peg3 promoter,CF NFkB block
CC(C)(O)C#Cc1ccc(CNC[C@H]2O[C@@H](n3cnc4c(N)ncnc43)[C@H](O)[C@@H]2O)s1,.,.,.,.,.,.
CCC(=O)N1CCC(C)(C(=O)Nc2nccc3ccccc23)C1 (centres undefined),/,.,/,.,.,.
COc1cc(C=c2c3ccccc3n3c2cc(-c2ccccc2)[n+]3C)cc(OC)c1OC,.,.,65,.,.,.
Cn1c2c(c(=O)n(C)c1=O)CN(Cc1ccccc1)CN2,/,.,/,.,.,.
COc1cc(C)c(CN2CCN(S(=O)(=O)c3ccc(Cl)s3)CC2)cc1OC,.,.,.,.,.,.
COc1cc(/C=C(\C#N)C(=O)NC2CCCCC2C)ccc1OS(=O)(=O)c1ccc(C)cc1 (centres undefined),.,.,.,.,.,.
O=C(c1cnc(Cc2c[nH]c3ccccc23)c(I)c1)N1CCOCC1,/,.,/,.,.,.
O=C(N/N=C/c1ccc2c(c1)OCO2)c1sc2cc(Cl)ccc2c1Cl,.,.,.,.,.,.
CCCCN1C(=O)C(CC(=O)NCCN2CCOCC2)CC(C(=O)N(CC)CC)=C1C (centres undefined),.,.,/,.,.,.
CCN(CC)c1ccc(NC(=O)Cn2c(C(C)NC(=O)c3ccc(C)cc3)nc3ccccc32)cc1 (centres undefined),.,.,.,.,99.4,.
Cc1ccc(S(=O)(=O)/N=C(/Nc2ccc([N+](=O)[O-])cc2[N+](=O)[O-])c2ccccc2)cc1,.,.,.,.,.,.
COCCn1c(-c2ccc(OC)cc2)cnc1SCC(=O)Nc1ccc(OC)cc1OC,.,.,.,.,64,.
O=C(NC1=C(Nc2ccc(Cl)cc2)C(=O)c2ccccc2C1=O)c1ccccc1,.,.,72,.,.,.
O=C(C[C@H]1C(=O)N(Cc2ccccc2)C[C@@H]1Cc1ccccc1)Nc1ccc(Br)cc1,.,.,/,.,.,.
COc1ccc(C(CCN2CCCC2)c2c(OC)cc(OC)c3c(-c4ccccc4)cc(=O)oc23)cc1 (centres undefined),.,.,67,.,.,.
Cc1cc(C(=O)NCCCN(C)C)c2ccccc2n1,.,.,.,.,.,.
Cc1ccccc1S(=O)(=O)NC(=O)C1(C)CCN1C(=O)c1ccccc1CCc1ccccc1 (centres undefined),/,.,/,.,.,.
COc1ccc(OCc2cccc(C(=O)Nc3cc(C)on3)c2)cc1,81,.,?,.,.,.
COc1cc2c(cc1OC)C(c1ccc(-c3ccc(Cl)c(Cl)c3)o1)=NCC2,.,.,.,.,85.1,.
CN(CCc1ccccc1)C(=O)c1[nH]c(C(F)(F)F)nc1-c1ccccc1,/,.,/,.,.,.
Cc1ccc2c(c1)Oc1ccc(NC(=O)CCl)cc1C(=O)N2,.,-73,91,.,100,87
c1ccc(-c2cc3nc(NCc4cccs4)nc(NCc4ccc5occc5c4)c3s2)cc1,/,.,/,.,64,.
Cc1ccc(S(=O)(=O)/N=C2\C=C(Nc3cccc(C(=O)O)c3)C(=O)c3ccccc32)cc1,.,.,.,.,.,98
O=C(CSc1nnc2ccccn12)Nc1ccccc1[N+](=O)[O-],.,.,/,.,.,.
COc1ccc(OC)c(NC(=O)C2(C)CCN2C(=O)Cc2ccc(Cl)cc2Cl)c1 (centres undefined),/,.,/,.,.,.
CCOC(=O)c1sc(NC(=O)CCN2CCN(C)CC2)c(C(=O)OCC)c1C,.,.,.,.,84,.
